The source of these data is PMC11006913.

Numbering of substitutions follows the chain as printed.

NKX3-2 (Homo sapiens, UniProt P78367 192-278, P234S), sequence (P78367 192-278 P234S): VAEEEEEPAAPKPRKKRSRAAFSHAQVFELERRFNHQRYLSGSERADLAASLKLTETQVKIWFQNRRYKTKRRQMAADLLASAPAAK

One test deals with T1, NKX2-6 (Homo sapiens, UniProt A6NCS4 118-204).
T1 sequence: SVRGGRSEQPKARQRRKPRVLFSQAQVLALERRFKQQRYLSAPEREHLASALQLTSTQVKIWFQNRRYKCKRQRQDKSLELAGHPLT
Kind of test: PBM; 200 nM protein, PBS. The note with it: dsDNA, one strand shown.
As for GAAGAGCA, the binding signal was 11.4 upbm affinity estimate (log intensity, higher = more binding, comparable within an allelic series).
On the same count and under the same terms, in the case of CCAGAATC it was 9.71 upbm affinity estimate (log intensity, higher = more binding, comparable within an allelic series).
Turning to GCAGTCCC, the binding signal is 9.36 upbm affinity estimate (log intensity, higher = more binding, comparable within an allelic series).
On to CCGGGAAC, for which the binding signal was 9.33 upbm affinity estimate (log intensity, higher = more binding, comparable within an allelic series).
The same measure, in the same setting: under ACCCAGGC stands 8.77 upbm affinity estimate (log intensity, higher = more binding, comparable within an allelic series).
For the sequence CCCGGAAA, the binding signal was 9.48 upbm affinity estimate (log intensity, higher = more binding, comparable within an allelic series).
Take ACGGGACT: the binding signal is 9.76 upbm affinity estimate (log intensity, higher = more binding, comparable within an allelic series).
Same read-out and setting: in the case of CGTCGGAC it was 9.07 upbm affinity estimate (log intensity, higher = more binding, comparable within an allelic series).
With ATCACTCA, the binding signal was 12.1 upbm affinity estimate (log intensity, higher = more binding, comparable within an allelic series).
Same read-out and setting: in the case of ACCGGGGG it was 9.31 upbm affinity estimate (log intensity, higher = more binding, comparable within an allelic series).
As to AAGTCATT, the binding signal was 11.3 upbm affinity estimate (log intensity, higher = more binding, comparable within an allelic series).
Take CCCGTTCG: the binding signal is 9.17 upbm affinity estimate (log intensity, higher = more binding, comparable within an allelic series).
On to GCTAAGTA, for which the binding signal was 12.9 upbm affinity estimate (log intensity, higher = more binding, comparable within an allelic series).
As to GGTGCGAC, the binding signal is 9.44 upbm affinity estimate (log intensity, higher = more binding, comparable within an allelic series).
On to ACGGCCAG, for which the binding signal was 9.26 upbm affinity estimate (log intensity, higher = more binding, comparable within an allelic series).
Same read-out and setting: in the case of TCAACTCA it was 11.4 upbm affinity estimate (log intensity, higher = more binding, comparable within an allelic series); in that of ACACGCGG, 9.54 upbm affinity estimate (log intensity, higher = more binding, comparable within an allelic series); in that of GCCCGCGC, 9.29 upbm affinity estimate (log intensity, higher = more binding, comparable within an allelic series).
On the same count and under the same terms, under GTTGATGA stands 10.9 upbm affinity estimate (log intensity, higher = more binding, comparable within an allelic series); under CTCTCATC, 11.6 upbm affinity estimate (log intensity, higher = more binding, comparable within an allelic series); under AAACACTA, 11.5 upbm affinity estimate (log intensity, higher = more binding, comparable within an allelic series).
Regarding GCCGATCC, the binding signal was 9.45 upbm affinity estimate (log intensity, higher = more binding, comparable within an allelic series).
With AGTTGCTG, the binding signal is 9.45 upbm affinity estimate (log intensity, higher = more binding, comparable within an allelic series).
Same read-out and setting: in the case of CAGGGTCG it was 9.43 upbm affinity estimate (log intensity, higher = more binding, comparable within an allelic series).
On to ACCGTTTG, for which the binding signal is 9.46 upbm affinity estimate (log intensity, higher = more binding, comparable within an allelic series).
Turning to CGCGGACG, the binding signal is 9.09 upbm affinity estimate (log intensity, higher = more binding, comparable within an allelic series).
Same read-out and setting: in the case of AAAGAGGG it was 11.6 upbm affinity estimate (log intensity, higher = more binding, comparable within an allelic series); in that of GATACTTA, 13.3 upbm affinity estimate (log intensity, higher = more binding, comparable within an allelic series).
As to CCACAGCG, the binding signal is 8.94 upbm affinity estimate (log intensity, higher = more binding, comparable within an allelic series).
With AGCCCTCA, the binding signal was 11.1 upbm affinity estimate (log intensity, higher = more binding, comparable within an allelic series).
On to AGCTGCAG, for which the binding signal is 9.32 upbm affinity estimate (log intensity, higher = more binding, comparable within an allelic series).
Consider CCCAAGGC, for which the binding signal is 9.12 upbm affinity estimate (log intensity, higher = more binding, comparable within an allelic series).
Same read-out and setting: in the case of AGTATGTA it was 11.6 upbm affinity estimate (log intensity, higher = more binding, comparable within an allelic series).

Another test concerns the target T2, PAX4 (Homo sapiens, UniProt O43316 9-242, R200Q).
T2 sequence: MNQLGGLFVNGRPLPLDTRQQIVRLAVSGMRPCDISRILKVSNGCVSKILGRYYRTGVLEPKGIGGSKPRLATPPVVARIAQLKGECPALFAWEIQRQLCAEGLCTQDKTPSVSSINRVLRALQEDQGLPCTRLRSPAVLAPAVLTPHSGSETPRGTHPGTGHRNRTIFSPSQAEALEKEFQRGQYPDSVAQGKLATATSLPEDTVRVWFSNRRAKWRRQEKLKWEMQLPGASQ
As to the kind of experiment: PBM; 200 nM protein, PBS. To be noted: dsDNA, one strand shown.
Turning to GAAATTAA, the binding signal was 11.9 upbm affinity estimate (log intensity, higher = more binding, comparable within an allelic series).
Still for that read-out and setting: in the case of GTAAATTA it was 11.9 upbm affinity estimate (log intensity, higher = more binding, comparable within an allelic series); in that of AAATTAGA, 11.9 upbm affinity estimate (log intensity, higher = more binding, comparable within an allelic series).

The target in the next test is PITX2 (Homo sapiens, UniProt Q99697 72-157). Kind of test: PBM; 200 nM protein, PBS. The note with it: dsDNA, one strand shown.
Take CGACGTCA: the binding signal is 8.05 upbm affinity estimate (log intensity, higher = more binding, comparable within an allelic series).
The same measure, in the same setting: in the case of GGCATTAC it was 10.5 upbm affinity estimate (log intensity, higher = more binding, comparable within an allelic series); in that of CGGTGATA, 9.92 upbm affinity estimate (log intensity, higher = more binding, comparable within an allelic series).

The target in another test is T3, NKX2-6 (Homo sapiens, UniProt A6NCS4 118-204, F151L).
T3 sequence: T1 sequence with F34L
Kind of test: PBM; 200 nM protein, PBS. The note with it: dsDNA, one strand shown.
For the sequence GAAGAGCA, the binding signal was 9.71 upbm affinity estimate (log intensity, higher = more binding, comparable within an allelic series).
For CCAGAATC, the binding signal is 9.51 upbm affinity estimate (log intensity, higher = more binding, comparable within an allelic series).
Consider GCAGTCCC, for which the binding signal is 9.32 upbm affinity estimate (log intensity, higher = more binding, comparable within an allelic series).
As to CCGGGAAC, the binding signal is 9.31 upbm affinity estimate (log intensity, higher = more binding, comparable within an allelic series).
Still for that read-out and setting: in the case of ACCCAGGC it was 9.31 upbm affinity estimate (log intensity, higher = more binding, comparable within an allelic series); in that of CCCGGAAA, 9.48 upbm affinity estimate (log intensity, higher = more binding, comparable within an allelic series); in that of ACGGGACT, 9.42 upbm affinity estimate (log intensity, higher = more binding, comparable within an allelic series).
Turning to CGTCGGAC, the binding signal is 9.37 upbm affinity estimate (log intensity, higher = more binding, comparable within an allelic series).
As for ATCACTCA, the binding signal was 9.9 upbm affinity estimate (log intensity, higher = more binding, comparable within an allelic series).
Regarding ACCGGGGG, the binding signal is 9.04 upbm affinity estimate (log intensity, higher = more binding, comparable within an allelic series).
AAGTCATT: the binding signal was 9.8 upbm affinity estimate (log intensity, higher = more binding, comparable within an allelic series).
Still for that read-out and setting: in the case of CCCGTTCG it was 9.43 upbm affinity estimate (log intensity, higher = more binding, comparable within an allelic series); in that of GCTAAGTA, 10.4 upbm affinity estimate (log intensity, higher = more binding, comparable within an allelic series); in that of GGTGCGAC, 9.43 upbm affinity estimate (log intensity, higher = more binding, comparable within an allelic series).
For the sequence ACGGCCAG, the binding signal is 9.26 upbm affinity estimate (log intensity, higher = more binding, comparable within an allelic series).
Take TCAACTCA: the binding signal is 9.78 upbm affinity estimate (log intensity, higher = more binding, comparable within an allelic series).
Same read-out and setting: in the case of ACACGCGG it was 9.38 upbm affinity estimate (log intensity, higher = more binding, comparable within an allelic series); in that of GCCCGCGC, 9.27 upbm affinity estimate (log intensity, higher = more binding, comparable within an allelic series).
For the sequence GTTGATGA, the binding signal was 9.75 upbm affinity estimate (log intensity, higher = more binding, comparable within an allelic series).
CTCTCATC: the binding signal is 9.79 upbm affinity estimate (log intensity, higher = more binding, comparable within an allelic series).
In the case of AAACACTA, the binding signal was 9.97 upbm affinity estimate (log intensity, higher = more binding, comparable within an allelic series).
Take GCCGATCC: the binding signal was 9.3 upbm affinity estimate (log intensity, higher = more binding, comparable within an allelic series).
For the sequence AGTTGCTG, the binding signal is 9.39 upbm affinity estimate (log intensity, higher = more binding, comparable within an allelic series).
Still for that read-out and setting: under CAGGGTCG stands 9.26 upbm affinity estimate (log intensity, higher = more binding, comparable within an allelic series).
For the sequence ACCGTTTG, the binding signal was 9.44 upbm affinity estimate (log intensity, higher = more binding, comparable within an allelic series).
Take CGCGGACG: the binding signal was 9.22 upbm affinity estimate (log intensity, higher = more binding, comparable within an allelic series).
The same measure, in the same setting: in the case of AAAGAGGG it was 9.79 upbm affinity estimate (log intensity, higher = more binding, comparable within an allelic series).
Turning to GATACTTA, the binding signal was 10.5 upbm affinity estimate (log intensity, higher = more binding, comparable within an allelic series).
On the same count and under the same terms, under CCACAGCG stands 9.3 upbm affinity estimate (log intensity, higher = more binding, comparable within an allelic series); under AGCCCTCA, 9.52 upbm affinity estimate (log intensity, higher = more binding, comparable within an allelic series); under AGCTGCAG, 9.44 upbm affinity estimate (log intensity, higher = more binding, comparable within an allelic series).
Still for that read-out and setting: in the case of CCCAAGGC it was 9.27 upbm affinity estimate (log intensity, higher = more binding, comparable within an allelic series); in that of AGTATGTA, 9.91 upbm affinity estimate (log intensity, higher = more binding, comparable within an allelic series).

A further test addresses NKX3-2 (Homo sapiens, UniProt P78367 192-278, P234S). As to the kind of experiment: PBM; 200 nM protein, PBS. The note with it: dsDNA, one strand shown.
With CCGGGAAC, the binding signal was 10.5 upbm affinity estimate (log intensity, higher = more binding, comparable within an allelic series).
Turning to CCCGTTCG, the binding signal is 10.5 upbm affinity estimate (log intensity, higher = more binding, comparable within an allelic series).
On the same count and under the same terms, in the case of CTCTCATC it was 11.7 upbm affinity estimate (log intensity, higher = more binding, comparable within an allelic series); in that of AGTTGCTG, 10.7 upbm affinity estimate (log intensity, higher = more binding, comparable within an allelic series).
For AGCCCTCA, the binding signal was 11.5 upbm affinity estimate (log intensity, higher = more binding, comparable within an allelic series).

The target in a further test is NKX3-2 (Homo sapiens, UniProt P78367 192-278). As to the kind of experiment: PBM; 200 nM protein, PBS. The note with it: dsDNA, one strand shown.
NKX3-2 (Homo sapiens, UniProt P78367 192-278), sequence (P78367 192-278): as the sequence (P78367 192-278 P234S) above, with S43P counted along it
As for CCGGGAAC, the binding signal was 10.5 upbm affinity estimate (log intensity, higher = more binding, comparable within an allelic series).
Still for that read-out and setting: in the case of CCCGTTCG it was 10.5 upbm affinity estimate (log intensity, higher = more binding, comparable within an allelic series); in that of CTCTCATC, 11.9 upbm affinity estimate (log intensity, higher = more binding, comparable within an allelic series).
As for AGTTGCTG, the binding signal was 10.6 upbm affinity estimate (log intensity, higher = more binding, comparable within an allelic series).
For AGCCCTCA, the binding signal is 11.6 upbm affinity estimate (log intensity, higher = more binding, comparable within an allelic series).
